Compounds with a hit are over-represented: about 7.5% of the library has one in this group of screens.
NPC1 prom act = NPC1 promoter activation; AID 485313; actives 2.4% (n = 320,000); Potency, µM (series often up to 9.22 µM), without a hit: at the highest dose activation, hits mostly activators; Huh7 NPC1 promoter luciferase reporter, 24 h; also: % of control where 0% means no effect; nearly all actives have a fitted effect of over 60% in size
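Luminescence read-out of NPC1 promoter-driven luciferase in stably transfected Huh7 cells; compounds delivered in DMSO and left 24 h at 37C, 5% CO2, qHTS titration format.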
Luc counter = blocks Kinase-Glo luciferase, a counter-screen artifact. Kinase-Glo luciferase, ATP luminescence, 8 min. AID 1379. actives 0.28% (n = 200,000). Potency, µM (top dose mostly 38.3 µM), without a hit: top-dose activity change, negative = inhibition, most hits filed as inhibitors; also: % is scaled to controls: 0 for no effect and ±100 for the full control effect; nearly all actives have a fitted effect of over 60% in size
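Recombinant Kinase-Glo luciferase, 10 uM ATP (linear range), luciferin; imidazole pH 7.2 / KCl / MgCl2 / Tween / BSA buffer; 8 min RT; luminescence.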
FLuc modulator = counter-screen for miR-21 project: firefly luciferase inhibitors or activators | P08659 | purified FLuc, Km substrates, luminescence inhibition | Potency, µM (series often up to 57.5 µM), without a hit: top-dose activity change, negative = inhibition, most hits filed as inhibitors | actives 6.9% (n = 360,000) | AID 588342;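 also: plate controls were vehicle for no effect and reference inhibitor for full effect; nearly all actives have a fitted effect of over 55% in size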
Target sequence (P08659 whole entry, looked up): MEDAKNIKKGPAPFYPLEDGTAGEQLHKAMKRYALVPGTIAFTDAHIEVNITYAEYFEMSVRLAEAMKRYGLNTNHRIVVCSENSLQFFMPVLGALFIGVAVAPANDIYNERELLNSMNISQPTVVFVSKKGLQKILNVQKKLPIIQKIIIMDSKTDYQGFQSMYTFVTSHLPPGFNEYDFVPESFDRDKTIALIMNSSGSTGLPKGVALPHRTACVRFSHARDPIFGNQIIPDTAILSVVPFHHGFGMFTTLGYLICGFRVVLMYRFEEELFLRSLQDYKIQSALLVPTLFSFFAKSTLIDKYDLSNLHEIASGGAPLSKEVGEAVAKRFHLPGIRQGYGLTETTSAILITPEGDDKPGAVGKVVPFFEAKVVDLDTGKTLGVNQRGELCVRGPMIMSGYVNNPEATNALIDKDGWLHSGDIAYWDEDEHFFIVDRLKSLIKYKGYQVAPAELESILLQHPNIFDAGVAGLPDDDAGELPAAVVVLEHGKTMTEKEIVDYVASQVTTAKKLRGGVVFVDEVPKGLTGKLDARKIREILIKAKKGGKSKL
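Purified P. pyralis luciferase (10nM final) with 10uM D-luciferin and 10uM ATP (Km levels) in 50mM Tris acetate pH 7.5, 10mM Mg acetate, 0.01% Tween-20, 0.05% BSA; qHTS 6-point titration, ~60 µM downward; luminescence read.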
SMN2 splice up = SMN2 splice variant enhancement; HEK293 SMN2-luciferase splicing reporter, luminescence, 30-36 h; Potency, µM (titrated, usually from 46.1 µM), for the others: at the top dose activity change, positive = activation, hits mostly activators; actives 2.8% (n = 210,000); also: % of control where 0% means no effect; nearly all actives have a fitted effect of over 55% in size
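HEK293 cells carry an SMN2 minigene-luciferase reporter in which exon 7 inclusion puts luciferase in frame. Cells were seeded at 2000 cells/well, attached for 10-12 hours, then exposed to compounds for 30-36 hours at 37C before ONE-Glo luminescence.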
ELG1 genotox = genotoxicity induction in ELG1-luciferase HEK293T cells; HEK293T ELG1-luciferase reporter, luminescence, 16 h; Potency, µM (doses to about 46 µM), inactives show top-dose activity change, positive = activation, usual class: activators; actives 1.3% (n = 330,000); also: % of control where 0% means no effect; nearly all actives have a fitted effect of over 60% in size
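Genotoxicity was scored as increased ELG1-luciferase reporter signal, measured by ONE-Glo luminescence (30 min, room temperature). Compound or vehicle exposure of the HEK293T reporter cells lasted 16 hr at 37°C.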
Rab9 prom act = activates the Rab9 promoter; Huh7 Rab9 promoter-luciferase reporter, luminescence, 24 h; Potency, µM (series often up to 9.22 µM), inactives show top-dose activation, negative = inhibition, most hits filed as activators; actives 2.8% (n = 320,000); AID 485297; also: % of control where 0% means no effect; nearly all actives have a fitted effect of over 60% in size
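Measured in stably transfected Huh7 cells bearing a Rab9 promoter–luciferase construct: 24 h compound treatment at 37 °C, followed by luminescence detection.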
* = called active by the depositor; [ ] = dose if it differs, or a comment. Calls follow the shape of the dose curve; as a rule, active = well fitted curve in the direction sought with a large enough effect; inconclusive = small, poorly fitted or top-dose-only effect, or another doubt; inactive = no such curve, though single readings can be large; an effect the other way counts as inactive or inconclusive. Potency is read from the fitted curve at half-maximal effect.

`COc1ccc(-c2cc3nc(-c4ccc(Br)cc4)cc(C(F)(F)F)n3n2)cc1` gave FLuc modulator 2% and SMN2 splice up 10%.
Screening O=C1c2cccc3c(N4CCCCC4)ccc(c23)C(=O)N1c1cccc(O)c1 returned NPC1 prom act 0%, Luc counter 2%, FLuc modulator 19µM*, SMN2 splice up -10%, ELG1 genotox 12% and Rab9 prom act 0%.
For CCOC(=O)CSC1=NC(=O)/C(=C/c2ccc(Br)cc2)S1 the results were NPC1 prom act -5%, FLuc modulator 15µM*, ELG1 genotox inconclusive and Rab9 prom act -9%.
For Cc1cc(C)c(-c2csc(NC(=O)C3=COCCO3)n2)cc1C the results were NPC1 prom act 13%, FLuc modulator 19µM*, ELG1 genotox 1% and Rab9 prom act 8%.
CC1CN(C(=O)Nc2ccc3snnc3c2)c2ccccc21 (centres undefined) was read as NPC1 prom act -1%, Luc counter 0%, FLuc modulator 19µM*, SMN2 splice up inconclusive, ELG1 genotox inconclusive and Rab9 prom act 4%.
For CC(C)Cc1nnc(NC(=O)c2ccc(N3CCCC3=O)cc2)s1 the results were NPC1 prom act 0%, FLuc modulator -8%, ELG1 genotox 0% and Rab9 prom act -4%.
`CS(=O)(=O)c1ccccc1-c1nc(-c2cccc(Cl)c2)no1` gave NPC1 prom act 0%, Luc counter 5%, FLuc modulator inconclusive, SMN2 splice up -13%, ELG1 genotox 7% and Rab9 prom act inconclusive.
Cc1cc(C)c(CN2CCN(C(=O)Cn3cnc(C(=O)Nc4ccc(C)c(C)c4)n3)CC2)c(C)c1 was read as ELG1 genotox 0%.
Screening COc1ccc(C(=O)CN2Cc3ccccc3C2=N)cc1 returned NPC1 prom act 4µM*, FLuc modulator 11µM*, ELG1 genotox 2.6µM* and Rab9 prom act 2.5µM*.
Screening Cc1cc2nc(-c3cccc(NC(=O)c4cccc5ccccc45)c3)oc2cc1C returned FLuc modulator 2.1µM* and SMN2 splice up 7%.
For CSc1nc(-c2ccccc2)nn1C(=O)c1ccc(Cl)cc1 the results were NPC1 prom act 8%, Luc counter -7%, FLuc modulator -17%, SMN2 splice up inconclusive, ELG1 genotox 4% and Rab9 prom act 12%.
`O=C(Nc1c(O)c2ccccc2oc1=O)c1ccccc1Cl` gave FLuc modulator -4% and SMN2 splice up -3%.
`COc1ccc(OCC(=O)NC2CCSc3ccccc32)cc1` (centres undefined) gave ELG1 genotox -5%.
For COc1ccccc1NC(=O)c1cc2c(CO)cnc(C)c2oc1=Nc1ccc(OC)c(OC)c1 the results were NPC1 prom act -8%, FLuc modulator 1%, ELG1 genotox -11% and Rab9 prom act -10%.
Cc1ccccc1-c1nnc(NC(=O)c2cc3ccccc3oc2=O)s1 was read as NPC1 prom act 2%, Luc counter 1%, FLuc modulator -1%, SMN2 splice up -41%, ELG1 genotox 5% and Rab9 prom act 1%.
Screening O=C1CCc2ccc(NS(=O)(=O)c3ccc(F)cc3)cc2N1 returned NPC1 prom act 0%, Luc counter 1%, FLuc modulator -5%, SMN2 splice up inconclusive, ELG1 genotox 18µM* and Rab9 prom act 13%.
Screening CCOC(=O)CSc1nnc(NC(=O)c2ccco2)s1 returned NPC1 prom act 2%, FLuc modulator -13%, ELG1 genotox 0% and Rab9 prom act -1%.
Screening CNC(=O)c1cc2cc(OC)ccc2oc1=N returned NPC1 prom act -7%, Luc counter -4%, FLuc modulator -17%, SMN2 splice up -13%, ELG1 genotox 2% and Rab9 prom act 0%.
Screening Cc1cccc(-n2ncc3c(NCc4cccs4)ncnc32)c1 returned NPC1 prom act 3.5µM*, Luc counter -5%, FLuc modulator 9.5µM*, SMN2 splice up 10µM*, ELG1 genotox inconclusive and Rab9 prom act inconclusive.
Screening COc1ccc(-c2nc(-c3ccccn3)no2)cc1 returned NPC1 prom act 0.1µM*, Luc counter 0.89µM*, FLuc modulator 0.095µM*, ELG1 genotox inconclusive and Rab9 prom act 0.04µM*.
For Cc1ccc(OCc2ccccc2Br)c([N+](=O)[O-])n1 the results were NPC1 prom act 3%, FLuc modulator inconclusive, ELG1 genotox 6% and Rab9 prom act 12%.
`Cc1cc(C)c2c(CN3CCCCC3)cc(=O)oc2c1` gave NPC1 prom act 3%, FLuc modulator inconclusive, ELG1 genotox 8% and Rab9 prom act -1%.
Screening COc1ccc(-c2nc(C(=O)N3CCN(C)CC3)sc2-c2ccc(OC)cc2)cc1 returned Luc counter -1%.
OCC1CCCN(C(=S)Nc2ccc(OC(F)F)cc2)C1 (centres undefined) was read as NPC1 prom act 26%, FLuc modulator 17µM*, ELG1 genotox inconclusive and Rab9 prom act 29%.
Nc1nc(Nc2ccc(Cl)cc2)nc(NCCO)c1[N+](=O)[O-] was read as NPC1 prom act inconclusive, FLuc modulator -18%, ELG1 genotox 10% and Rab9 prom act -2%.
`O=C(Nc1ccc(C(=O)O)cc1)Nc1cccc2ccccc12` gave NPC1 prom act -2%, FLuc modulator inconclusive, ELG1 genotox -2% and Rab9 prom act 2%.
For O=C(CSc1nnc(NC(=O)c2c(F)cccc2F)s1)Nc1ccc(F)cc1 the results were NPC1 prom act inconclusive, Luc counter -1%, FLuc modulator -4%, ELG1 genotox 19% and Rab9 prom act 2.2µM*.
Screening Cc1c(C(=O)NCC(C)C)sc2nc(-c3ccc(F)cc3)cn12 returned NPC1 prom act inconclusive, Luc counter 0%, FLuc modulator -12%, SMN2 splice up 18%, ELG1 genotox inconclusive and Rab9 prom act 2µM*.
